Calls of active or inactive are those of the source. Rule for the calls: active = hit-call score of the fitted dose curve at least 0.9, where 1 is the maximum; inactive = score below 0.9.
Assays:
[1] = read-out: urokinase plasminogen activator (uPA), PLAU (gene 5328); experiment: BSK_KF3CT_uPA: BioMAP Diversity Plus: KF3CT Assay for urokinase plasminogen activator (uPA) Biomarker Activity (AID 2283075); details: primary human keratinocytes with fibroblasts; actives raise or lower the signal
Summary of the method: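 Human keratinocyte plus foreskin fibroblast primary co-culture exposed to chemical for 24 h. uPA levels were quantified by ELISA, and activity was fitted bidirectionally against a DMSO negative-control baseline.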

[2] = read-out: CD40, CD40 (gene 958); experiment: BSK_LPS_CD40: BioMAP Diversity Plus: LPS Assay for CD40 Biomarker Activity (AID 2283076); details: primary human HUVEC with PBMC; actives raise or lower the signal
Summary of the method: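 ELISA readout of CD40 in HUVEC/PBMC co-culture (BSK_LPS system), 24 h post-dosing; bidirectional curve fit, DMSO baseline; parallel SRB total-protein staining for cytotoxicity.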

[3] = read-out: E-selectin (Homo sapiens) (UniProt P16581); experiment: BSK_LPS_Eselectin: BioMAP Diversity Plus: LPS Assay for Eselectin Biomarker Activity (AID 2283077); details: primary human HUVEC with PBMC; actives raise or lower the signal
Summary of the method: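 ELISA readout of E-selectin, 24 h post-dose, HUVEC + PBMC co-culture (LPS system). Gain or loss of signal vs DMSO baseline, bidirectional fit.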

[4] = read-out: Interleukin-8 (IL8), CXCL8 (gene 3576); experiment: BSK_LPS_IL8: BioMAP Diversity Plus: LPS Assay for Interleukin-8 (IL8) Biomarker Activity (AID 2283078); details: primary human HUVEC with PBMC; actives raise or lower the signal
Summary of the method: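 HUVEC + PBMC co-culture, LPS-activated; test chemicals dosed, IL-8 read by ELISA at 24 h. Bidirectional curve fit vs DMSO baseline (gain or loss of signal).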

[5] = BSK_LPS_SRB: Viability Assessment in the BioMAP Diversity Plus: LPS Assay (AID 2283079); details: primary human HUVEC with PBMC;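 note: total protein by sulforhodamine B absorbance as a cytotoxicity measure; measured one day after compound addition; fitted in both directions against DMSO so loss or gain of signal counts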
Summary of the method: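 HUVEC + PBMC co-culture, LPS-stimulated; compound 24 h. 10% TCA fix, 0.1% SRB stain, A560. Bidirectional fit vs DMSO.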

[6] = read-out: Interleukin-1 alpha (IL1a), IL1A (gene 3552); experiment: BSK_LPS_IL1a: BioMAP Diversity Plus: LPS Assay for Interleukin-1 alpha (IL1a) Biomarker Activity (AID 2283080); details: primary human HUVEC with PBMC; actives raise or lower the signal
Summary of the method: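 HUVEC/PBMC co-culture, LPS system; 24 h after dosing; IL-1a by ELISA; gain or loss of signal fitted bidirectionally vs DMSO baseline.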

[7] = read-out: Monocyte Chemoattractant Protein-1 (MCP1), CCL2 (gene 6347); experiment: BSK_LPS_MCP1: BioMAP Diversity Plus: LPS Assay for Monocyte Chemoattractant Protein-1 (MCP1) Biomarker Activity (AID 2283081); details: primary human HUVEC with PBMC; actives raise or lower the signal;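 for AC50: secreted MCP-1 protein quantified by ELISA in culture supernatant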
Summary of the method: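 ELISA read-out of MCP-1 after 24 h chemical dosing of a human umbilical vein endothelial cell/peripheral blood mononuclear cell co-culture stimulated with LPS. Gain or loss of signal fitted relative to DMSO controls.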

[8] = BSK_LPS_PGE2: BioMAP Diversity Plus: LPS Assay for Prostaglandin E2 (PGE2) Biomarker Activity (AID 2283082); details: primary human HUVEC with PBMC; actives raise or lower the signal;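 for AC50: secreted prostaglandin E2 measured by ELISA in LPS-stimulated co-culture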
Summary of the method: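 HUVEC plus human PBMC co-culture stimulated with LPS; secreted PGE2 quantified by ELISA 24 h after chemical dosing. Activity fitted bidirectionally against DMSO baseline; parallel SRB staining (0.1% SRB after 10% TCA fixation, 560 nm) flags overt cytotoxicity.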

[9] = read-out: Macrophage colony-stimulating factor (MCSF), CSF1 (gene 1435); experiment: BSK_LPS_MCSF: BioMAP Diversity Plus: LPS Assay for Macrophage colony-stimulating factor (MCSF) Biomarker Activity (AID 2283083); details: primary human HUVEC with PBMC; actives raise or lower the signal
Summary of the method: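 HUVEC + PBMC co-culture (human primary), 24 h post-dose; M-CSF by ELISA; gain/loss of signal fitted bidirectionally vs DMSO baseline.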

[10] = read-out: Tissue Factor, F3 (gene 2152); experiment: BSK_LPS_TissueFactor: BioMAP Diversity Plus: LPS Assay for Tissue Factor Biomarker Activity (AID 2283084); details: primary human HUVEC with PBMC; actives raise or lower the signal
Summary of the method: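 HUVEC/PBMC co-culture, LPS-activated; CD142 ELISA read 24 h post-dose; bidirectional curve fit vs DMSO negative control.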

[11] = read-out: Tumor necrosis factor (Homo sapiens) (UniProt P01375); experiment: BSK_LPS_TNFa: BioMAP Diversity Plus: LPS Assay for Tumour Necrosis Factor alpha (TNFa) Biomarker Activity (AID 2283085); details: primary human HUVEC with PBMC; actives raise or lower the signal
Summary of the method: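 Human umbilical vein endothelial cells co-cultured with PBMC and stimulated with LPS. TNFa was measured by ELISA 24 h after chemical dosing, fitted bidirectionally relative to DMSO.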

[12] = read-out: Vascular cell adhesion molecule 1 (VCAM1), VCAM1 (gene 7412); experiment: BSK_LPS_VCAM1: BioMAP Diversity Plus: LPS Assay for Vascular cell adhesion molecule 1 (VCAM1) Biomarker Activity (AID 2283086); details: primary human HUVEC with PBMC; actives raise or lower the signal
Summary of the method: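 Human umbilical vein endothelial cells co-cultured with PBMC and stimulated with LPS; VCAM-1 measured by ELISA 24 h after dosing. Bidirectional curve fitting against DMSO baseline; cytotoxicity tracked in parallel by SRB total-protein staining.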

[13] = read-out: CD38, CD38 (gene 952); experiment: BSK_SAg_CD38: BioMAP Diversity Plus: SAg Assay for CD38 Biomarker Activity (AID 2283087); details: primary human HUVEC with PBMC; actives raise or lower the signal
Summary of the method: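 Human HUVEC plus PBMC co-culture stimulated with superantigen; CD38 measured by ELISA 24 h after chemical dosing. Fluorescence read-out, bidirectional fit against DMSO; cytotoxicity tracked in parallel by SRB and Alamar Blue.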

[14] = read-out: CD40, CD40 (gene 958); experiment: BSK_SAg_CD40: BioMAP Diversity Plus: SAg Assay for CD40 Biomarker Activity (AID 2283088); details: primary human HUVEC with PBMC; actives raise or lower the signal
Summary of the method: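 HUVEC/PBMC co-culture, 24 h post-dose; CD40 by ELISA, fluorescence intensity; bidirectional fit vs DMSO negative control.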

[15] = read-out: CD69, CD69 (gene 969); experiment: BSK_SAg_CD69: BioMAP Diversity Plus: SAg Assay for CD69 Biomarker Activity (AID 2283089); details: primary human HUVEC with PBMC; actives raise or lower the signal;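 for AC50: cell surface CD69 protein quantified by ELISA with fluorescence detection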
Summary of the method: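 Values derive from bidirectional fitting relative to DMSO vehicle. Cells: umbilical vein endothelium plus peripheral blood mononuclear cells, treated 24 h before fluorescent ELISA for CD69.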

[16] = read-out: Monocyte Chemoattractant Protein-1 (MCP1), CCL2 (gene 6347); experiment: BSK_SAg_MCP1: BioMAP Diversity Plus: SAg Assay for Monocyte Chemoattractant Protein-1 (MCP1) Biomarker Activity (AID 2283090); details: primary human HUVEC with PBMC; actives raise or lower the signal
Summary of the method: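 MCP-1 levels in the endothelial–PBMC SAg co-culture were quantified by ELISA at 24 h post-dosing; both increases and decreases versus DMSO scored. Cytotoxicity monitored by SRB total protein in parallel cultures.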

[17] = read-out: E-selectin (Homo sapiens) (UniProt P16581); experiment: BSK_SAg_Eselectin: BioMAP Diversity Plus: SAg Assay for Eselectin Biomarker Activity (AID 2283091); details: primary human HUVEC with PBMC; actives raise or lower the signal
Summary of the method: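 E-selectin ELISA readout at 24 h post-dosing in human umbilical vein endothelial cell/PBMC co-culture; gain or loss of signal fitted relative to DMSO baseline.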

[18] = read-out: Monokine induced gamma interferon (MIG), CXCL9 (gene 4283); experiment: BSK_SAg_MIG: BioMAP Diversity Plus: SAg Assay for Monokine induced gamma interferon (MIG) Biomarker Activity (AID 2283092); details: primary human HUVEC with PBMC; actives raise or lower the signal
Summary of the method: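 Values reflect bidirectional fitting of ELISA-measured MIG against DMSO vehicle, taken 24 h after dosing of a co-culture of human umbilical vein endothelial cells and peripheral blood mononuclear cells.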

[19] = BSK_SAg_PBMCCytotoxicity: PBMC Cytotoxicity Assessment in the BioMAP Diversity Plus: SAg Assay (AID 2283093); details: primary human HUVEC with PBMC;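 note: PBMC viability measured as Alamar Blue reduction fluorescence at 546/580 nm; fitted both ways against DMSO so a hit may be loss or gain of signal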;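 for AC50: PBMC superantigen activated with SEB plus TSST-1 one hour after compound addition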
Summary of the method: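 Human umbilical vein endothelial cells co-cultured with PBMC; PBMC (75,000/well) pre-treated with compound 1 h, then activated with SEB and TSST-1 (20 ng/mL final each) for 90 h. Alamar Blue added 6 h, fluorescence 546/580 nm; bidirectional fit versus DMSO.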

[20] = read-out: Interleukin-8 (IL8), CXCL8 (gene 3576); experiment: BSK_SAg_IL8: BioMAP Diversity Plus: SAg Assay for Interleukin-8 (IL8) Biomarker Activity (AID 2283094); details: primary human HUVEC with PBMC; actives raise or lower the signal
Summary of the method: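 Human umbilical vein endothelial cells co-cultured with PBMC, stimulated with superantigen; IL-8 measured by ELISA 24 h after chemical dosing. Bidirectional fitting versus DMSO; SRB staining in parallel cultures tracks cytotoxicity.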

Measured: AC50

Tumor necrosis factor (Homo sapiens), sequence (P01375 whole entry, looked up): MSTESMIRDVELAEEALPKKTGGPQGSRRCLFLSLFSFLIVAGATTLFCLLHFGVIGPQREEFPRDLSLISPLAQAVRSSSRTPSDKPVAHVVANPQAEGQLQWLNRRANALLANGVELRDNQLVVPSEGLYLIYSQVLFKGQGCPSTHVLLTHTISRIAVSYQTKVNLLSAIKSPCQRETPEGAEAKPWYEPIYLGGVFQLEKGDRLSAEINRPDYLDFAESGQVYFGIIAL
E-selectin (Homo sapiens), sequence (P16581 whole entry, looked up): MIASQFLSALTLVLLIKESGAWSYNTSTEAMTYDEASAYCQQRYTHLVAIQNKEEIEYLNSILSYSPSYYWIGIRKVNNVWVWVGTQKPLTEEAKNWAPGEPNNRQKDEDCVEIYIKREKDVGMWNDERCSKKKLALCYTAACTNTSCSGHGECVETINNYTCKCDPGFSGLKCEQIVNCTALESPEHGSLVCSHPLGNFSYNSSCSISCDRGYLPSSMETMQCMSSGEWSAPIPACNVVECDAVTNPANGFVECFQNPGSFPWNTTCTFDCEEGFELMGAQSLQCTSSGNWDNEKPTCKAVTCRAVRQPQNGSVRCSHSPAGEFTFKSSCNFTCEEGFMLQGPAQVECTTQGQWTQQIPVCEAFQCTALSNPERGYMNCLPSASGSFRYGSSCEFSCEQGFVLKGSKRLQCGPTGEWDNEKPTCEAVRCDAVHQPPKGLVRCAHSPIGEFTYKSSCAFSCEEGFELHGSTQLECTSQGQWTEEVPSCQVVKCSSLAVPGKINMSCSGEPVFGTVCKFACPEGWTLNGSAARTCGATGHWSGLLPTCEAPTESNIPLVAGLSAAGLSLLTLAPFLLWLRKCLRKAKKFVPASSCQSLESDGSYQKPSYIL

CCCCCCCCCCCCc1cccc(S(=O)(=O)O)c1
inactive: [2] | [3] | [4] | [5] | [6] | [7] | [8] | [9] | [10] | [11] | [12] | [13] | [14] | [15] | [16] | [17] | [18] | [19] | [20]
active: [1] 29.6 µM

CC(C)=CC1C(C(=O)OCc2cccc(Oc3ccccc3)c2)C1(C)C (stereo not given)
inactive: [1] | [2] | [3] | [4] | [5] | [6] | [7] | [8] | [9] | [10] | [11] | [12] | [13] | [14] | [15] | [16] | [18] | [19] | [20]
active: [17] 6.45 µM

Cc1cccc(OP(=O)(Oc2cccc(C)c2)Oc2cccc(C)c2)c1
inactive: [1] | [2] | [3] | [4] | [5] | [6] | [7] | [8] | [9] | [10] | [12] | [13] | [14] | [15] | [16] | [17] | [18] | [19] | [20]
active: [11] 32.3 µM

CCOC(=O)CC(=O)CCl
inactive: [1] | [3] | [5] | [18]
active: [2] 20 µM | [4] 31.9 µM | [6] 31.1 µM | [7] 26.1 µM | [8] 29 µM | [9] 20 µM | [10] 33.1 µM | [11] 34.9 µM | [12] 7.27 µM | [13] 24.6 µM | [14] 20 µM | [15] 27 µM | [16] 20 µM | [17] 20 µM | [19] 9.62 µM | [20] 9.73 µM

O=c1oc2ccccc2c(O)c1C(CC(O)c1ccc(-c2ccc(Br)cc2)cc1)c1ccccc1 (stereo not given)
active: [1] 5.28 µM | [2] 13 µM | [3] 14.3 µM | [4] 0.0502 µM | [5] 12.4 µM | [7] 19.1 µM | [9] 12.8 µM | [10] 19.1 µM | [12] 14.1 µM | [13] 23 µM | [14] 14.1 µM | [15] 19.1 µM | [16] 22.6 µM | [17] 28.6 µM | [18] 33.3 µM | [19] 23.5 µM
inactive: [6] | [8] | [11] | [20]

Clc1cccc(Cl)c1
inactive: [1] | [2] | [3] | [4] | [5] | [6] | [7] | [8] | [9] | [10] | [11] | [12] | [13] | [14] | [15] | [16] | [17] | [18] | [19] | [20]
